Screening results deposited in PubChem BioAssay by The Scripps Research Institute Molecular Screening Center.
MITF inh – human MITF inhibition, primary screen | inhibition, % at 2.6 µM | AlphaScreen MITF homodimerization, bead proximity signal | 650,000 tested, 0.91% active | O75030; in the data active = inhibition above about 50%;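 also: 0% = vehicle wells with protein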
Target sequence (O75030 whole entry, looked up): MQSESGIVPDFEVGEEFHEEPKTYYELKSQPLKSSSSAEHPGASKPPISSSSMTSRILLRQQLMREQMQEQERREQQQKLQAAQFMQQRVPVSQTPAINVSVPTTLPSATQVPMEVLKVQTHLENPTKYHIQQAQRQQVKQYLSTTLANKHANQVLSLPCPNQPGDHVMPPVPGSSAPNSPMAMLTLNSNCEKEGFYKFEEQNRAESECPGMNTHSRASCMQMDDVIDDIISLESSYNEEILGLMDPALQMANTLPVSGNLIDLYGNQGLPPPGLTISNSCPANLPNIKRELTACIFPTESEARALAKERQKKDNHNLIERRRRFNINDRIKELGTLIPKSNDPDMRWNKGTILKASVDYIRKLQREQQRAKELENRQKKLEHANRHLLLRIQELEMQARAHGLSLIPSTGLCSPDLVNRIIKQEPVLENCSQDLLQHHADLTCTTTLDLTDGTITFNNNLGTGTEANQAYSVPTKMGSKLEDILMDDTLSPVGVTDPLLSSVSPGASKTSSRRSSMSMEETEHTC
GPR151 activ – human GPR151 activation | Q8TDV0 | activation, % at 11.2 µM | AID 1508602 | 650,000 tested, 1% active | PathHunter beta-arrestin GPR151 cells, luminescence; in the data active = activation above about 4.9%;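 also: 0% = median of compound wells and 100% = cells with positive control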
TEAD-YAP block – TEAD-YAP interaction inhibition; HEK-TIYL cells, TEAD-Gal4/YAP UAS-luciferase luminescence; inhibition, % at 9.12 µM; AID 1259422; 640,000 tested, 1.4% active; in the data active = inhibition above about 32%;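 also: 0% = median of test compound wells and 100% = reference inhibitor wells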
FBW7 activator – activators of human E3 ligase FBW7 | Q969H0 | AlphaScreen FBW7–phospho-cyclin E peptide binding, activator screen | normalized activity (activation), % at 26.1 µM | 650,000 tested, 0.13% active | AID 1259310; in the data active = normalized activity above about 1.9%;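 also: purified mutant Fbw7 with reduced substrate affinity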
MITF inh conf – confirmation of human MITF inhibitors; shares compounds with MITF inh; AlphaScreen MITF homodimerization, biotin/His-MITF beads; inhibition, % at 2.6 µM; 4,700 tested, 16% active; AID 1259372;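 active = inhibition above a cutoff derived from the DMSO control wells, cut at about 28% in these data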;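 also: 0% = MITF dimer wells with DMSO only; inhibitors lower the bead chemiluminescence by keeping MITF from dimerizing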
AS interf DR – optically interferes with AlphaScreen signal in dose response; IC50, µM; AlphaScreen optical interference counterscreen, cell-free; 480 tested, 6% active; shares compounds with MITF inh; call rule not given here
AS interf ctr – AlphaScreen optical interference, counter-screen; 4,700 tested, 7.6% active; shares compounds with MITF inh; inhibition, % at 2.6 µM; LysRS AlphaScreen counterscreen, signal interference, triplicate;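 active = inhibition above a cutoff derived from the DMSO control wells, cut at about 30% in these data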
The depositor's hits bear a star. Sampled rows, rich in hits. Any-hit rate of the full collection: about 3.5%.

C=CCc1cccc(C)c1OCCN1CCOCC1 was read as MITF inh 85.7*, GPR151 activ 0.0, TEAD-YAP block -1.6, FBW7 activator -0.2, MITF inh conf 8.2 and AS interf ctr 6.0.
For COC(=O)c1ccc(OCC2c3cc(OC)c(OC)cc3CCN2C(=O)c2ccc(C)c(C)c2)cc1 (stereo not given) the results were MITF inh 5.8, GPR151 activ 0.8, TEAD-YAP block -8.3 and FBW7 activator 0.0.
`NC(=O)c1cncc(-c2cccs2)c1` gave MITF inh 69.6*, GPR151 activ 0.6, TEAD-YAP block 0.8, FBW7 activator 0.0, MITF inh conf 65.2*, AS interf DR >6.5 and AS interf ctr 13.1.
For CCCn1cc(NC(=O)c2cc(-c3ccccc3N)no2)cn1 the results were MITF inh 73.2*, GPR151 activ 1.2, TEAD-YAP block -17.5, FBW7 activator 0.0, MITF inh conf -17.4 and AS interf ctr -1.0.
`O=C(/C=C/c1ccco1)NC(=S)NNC(=O)c1ccccc1O` gave MITF inh 61.0*, GPR151 activ -0.7, TEAD-YAP block 58.2*, FBW7 activator -0.8, MITF inh conf 66.5*, AS interf DR >6.48 and AS interf ctr -18.1.
For COc1ccc(N2CCN(C(=O)CSc3nnc4c5ccccc5n(C)c4n3)CC2)cc1 the results were MITF inh 12.5, GPR151 activ -0.5, TEAD-YAP block 12.9 and FBW7 activator 0.2.
O=C(CNC(=O)c1ccccc1F)OCC(=O)c1ccccc1 was read as MITF inh 5.3, GPR151 activ -0.1, TEAD-YAP block -5.2 and FBW7 activator 0.1.
`CC(=O)Nc1ccc(S(=O)(=O)N2CCN(CC3CC4C=CC3C4)CC2)cc1` (stereo not given) gave MITF inh 50.6*, GPR151 activ 0.3, TEAD-YAP block -2.9, FBW7 activator 0.0, MITF inh conf -10.8 and AS interf ctr -3.1.
Screening CCN(CC)C(=O)C1CCCN(Cc2cccc(OC)c2)C1 (stereo not given) returned MITF inh 56.1*, GPR151 activ 1.3, TEAD-YAP block -0.2, FBW7 activator 0.1, MITF inh conf -1.0 and AS interf ctr 2.1.
Cn1c(-c2ccc(F)cc2)cnc1NCc1ccc(F)cc1 was read as MITF inh 52.6*, GPR151 activ -0.3, TEAD-YAP block 7.9, FBW7 activator 0.1, MITF inh conf -3.0 and AS interf ctr 0.0.
`FC(F)(F)c1ccccc1CN1CCN(Cc2ccc(Br)cc2)CC1` gave MITF inh 81.8*, GPR151 activ -0.5, TEAD-YAP block -2.3, FBW7 activator -0.2, MITF inh conf 8.7 and AS interf ctr 22.6.
For NS(=O)(=O)c1cc(Cl)ccc1[N+](=O)[O-] the results were MITF inh -5.4, GPR151 activ -0.8, TEAD-YAP block 6.3 and FBW7 activator 0.1.
C=CCc1cc(C)ccc1OCCN1CCN(C)CC1 was read as MITF inh 57.1*, GPR151 activ -0.7, TEAD-YAP block -11.3, FBW7 activator 0.0, MITF inh conf 6.2 and AS interf ctr 1.8.
Cc1cc(-c2cncnc2C2CCCN(C(=O)C3(c4ccccc4)CC3)C2)on1 (stereo not given) was read as MITF inh -1.7, GPR151 activ 0.2, TEAD-YAP block -1.2 and FBW7 activator -0.1.
`COc1cccc(C(NC(=O)c2ccccc2)c2ccc3cccnc3c2O)c1` (stereo not given) gave MITF inh 17.0, GPR151 activ -1.2, TEAD-YAP block 13.2 and FBW7 activator -1.7.
`Cc1ccc(NCc2ccc(O)c3ncccc23)cc1` gave MITF inh 53.0*, GPR151 activ -0.7, TEAD-YAP block 1.6, FBW7 activator -1.8, MITF inh conf 105.2* and AS interf ctr 100.3*.
O=C(Nc1ccc(Cl)cc1)c1ccc(N2CC3CC(C2)c2cccc(=O)n2C3)c(NC(=O)c2c(F)cccc2F)c1 (stereo not given) was read as MITF inh 1.8, GPR151 activ -1.1, TEAD-YAP block 1.8 and FBW7 activator 0.3.
Screening CCCNC(=O)/C(=C/c1ccc(-c2ccccc2[N+](=O)[O-])o1)NC(=O)c1ccccc1 returned MITF inh 15.0, GPR151 activ 0.7, TEAD-YAP block -1.9 and FBW7 activator 0.0.
COc1cccc(-c2cnc(NCc3ccc(F)cc3F)n2C)c1 was read as MITF inh 51.0*, GPR151 activ 2.1, TEAD-YAP block -5.0, FBW7 activator 0.3, MITF inh conf -15.5 and AS interf ctr -4.4.
Screening COCC(=O)N1CCC(Oc2ccc(C(=O)NCCc3ccccc3)cc2)CC1 returned MITF inh -5.3, GPR151 activ 0.5, TEAD-YAP block 28.4 and FBW7 activator -0.1.
N=c1oc2ccc(Br)cc2cc1C(=O)Nc1ccccc1Cl was read as MITF inh 9.1, GPR151 activ 1.4, TEAD-YAP block -2.8 and FBW7 activator -0.2.
`COc1ccc(C(=O)NC2CC2)cc1OC1CCN(C2CCCCCC2)CC1` gave MITF inh 2.9, GPR151 activ -0.4, TEAD-YAP block -0.4 and FBW7 activator -0.3.
`COCC(=O)NC1CCN(C(=S)Nc2ccccc2Cl)CC1` gave MITF inh 0.0, GPR151 activ -0.3, TEAD-YAP block -18.5 and FBW7 activator 0.3.
COc1ccccc1C1CC(c2ccc(C(C)C)cc2)Nc2ncnn21 (stereo not given) was read as MITF inh 20.6, GPR151 activ 0.6, TEAD-YAP block -8.4 and FBW7 activator 0.3.
For CC1=C(C(=O)NC(C)c2ccccc2)C2(CCCCC2)OC1=O (stereo not given) the results were MITF inh 8.0, GPR151 activ -1.8, TEAD-YAP block -2.2 and FBW7 activator 0.5.
COc1ccc(N(C)C(=O)Cn2ncc3c2-c2ccccc2OC3)c(OC)c1 was read as MITF inh 10.4, GPR151 activ 0.4, TEAD-YAP block 7.7 and FBW7 activator 0.0.
For CCOc1ccc(OCCCNC(C)(C)C)cc1 the results were MITF inh 69.4*, GPR151 activ -1.1, TEAD-YAP block 1.9, FBW7 activator -0.1, MITF inh conf 5.9 and AS interf ctr 7.5.
`Cc1nccn1Cc1ccc(O)c2ncccc12` gave MITF inh 82.3*, GPR151 activ -0.2, TEAD-YAP block 10.1, FBW7 activator -2.1, MITF inh conf 103.2* and AS interf ctr 100.6*.
For COCCNC(=O)C(=O)NC(C)c1ccccc1 (stereo not given) the results were MITF inh -1.2, GPR151 activ 2.4, TEAD-YAP block -10.3 and FBW7 activator -0.1.
`O=C(CSCc1ccc(Cl)c(Cl)c1)Nc1ccc(O)cc1C(=O)O` gave MITF inh -2.2, GPR151 activ -1.5, TEAD-YAP block -12.5 and FBW7 activator 0.2.
